Results filed as inconclusive are left out. Active and inactive are the calls of the source. Unless noted, calls come from the whole dose curve; as a rule, active = well fitted curve in the direction sought with a large enough effect in the repeat runs; inconclusive = weak or mixed curves; inactive = no such curve, though single readings can be large; an effect the other way counts as inactive or inconclusive.
What was measured:
[1] = qHTS assay to identify aromatase inhibitors - cell viability counter screen (AID 743084);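 note: cells stimulated with testosterone during compound exposure; nearly all actives have a fitted effect of over 55% in size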
[2] = target: Aryl hydrocarbon receptor (Homo sapiens) (UniProt P35869); assay: qHTS assay to identify small molecule that activate the aryl hydrocarbon receptor (AhR) signaling pathway (AID 743085);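 note: HG2L7.5c1 human HepG2 liver cells with stably integrated DRE-driven firefly reporter; series mostly up to about 70 µM; nearly all actives have a fitted effect of over 15% in size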
Sequence of Aryl hydrocarbon receptor (Homo sapiens) (P35869 whole entry, looked up): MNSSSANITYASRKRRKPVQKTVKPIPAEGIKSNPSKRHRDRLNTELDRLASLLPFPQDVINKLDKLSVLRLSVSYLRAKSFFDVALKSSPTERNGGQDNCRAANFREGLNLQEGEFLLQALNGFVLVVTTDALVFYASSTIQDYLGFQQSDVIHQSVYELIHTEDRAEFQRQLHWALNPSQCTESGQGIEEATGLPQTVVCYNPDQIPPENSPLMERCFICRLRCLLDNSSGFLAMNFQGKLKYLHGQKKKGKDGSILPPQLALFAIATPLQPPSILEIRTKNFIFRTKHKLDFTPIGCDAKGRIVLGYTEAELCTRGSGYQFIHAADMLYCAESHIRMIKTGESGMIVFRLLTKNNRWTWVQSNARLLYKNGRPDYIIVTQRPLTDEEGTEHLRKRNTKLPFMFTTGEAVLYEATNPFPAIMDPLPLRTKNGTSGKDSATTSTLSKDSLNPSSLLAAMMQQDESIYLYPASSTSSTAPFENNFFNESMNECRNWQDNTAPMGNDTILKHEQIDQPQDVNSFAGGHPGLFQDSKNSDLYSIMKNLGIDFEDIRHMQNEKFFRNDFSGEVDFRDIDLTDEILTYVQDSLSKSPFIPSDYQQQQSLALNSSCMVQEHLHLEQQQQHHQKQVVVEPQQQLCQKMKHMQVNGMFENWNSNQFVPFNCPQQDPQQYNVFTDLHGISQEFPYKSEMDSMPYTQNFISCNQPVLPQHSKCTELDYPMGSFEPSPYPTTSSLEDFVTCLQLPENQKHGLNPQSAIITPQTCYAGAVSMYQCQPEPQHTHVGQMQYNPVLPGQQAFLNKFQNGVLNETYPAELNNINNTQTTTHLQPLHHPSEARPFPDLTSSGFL
Procedure, shortened: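 Luminescence read-out: ONE-Glo reagent, 30 min at room temperature, in HG2L7.5c1 HepG2 reporter cells treated 24 h at 37C. Viability was measured beforehand by CellTiter-Fluor fluorescence after 30 min at 37C.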

[3] = qHTS assay to identify small molecule that activate the aryl hydrocarbon receptor (AhR) signaling pathway - cell viability counter screen (AID 743086);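 note: HepG2 liver cells carrying the AhR DRE luciferase reporter; series mostly up to about 70 µM; nearly all actives have a fitted effect of over 45% in size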
Procedure, shortened: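 HepG2-AhR-luc (HG2L7.5c1) cells, 4000/well, treated 24 h at 37 C with compound; viability measured as CellTiter-Fluor fluorescence after 30 min in the same wells as the luciferase read.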

[4] = target: Peroxisome proliferator-activated receptor gamma (Homo sapiens) (UniProt P37231); assay: qHTS assay to identify small molecule agonists of the peroxisome proliferator-activated receptor gamma (PPARg) signaling pathway (AID 743094; active = well fitted activation curve with a large enough effect in the signal ratio in the repeat runs, not every such curve was filed as active; the % refers to the signal ratio)
Sequence of Peroxisome proliferator-activated receptor gamma (Homo sapiens) (P37231 whole entry, looked up): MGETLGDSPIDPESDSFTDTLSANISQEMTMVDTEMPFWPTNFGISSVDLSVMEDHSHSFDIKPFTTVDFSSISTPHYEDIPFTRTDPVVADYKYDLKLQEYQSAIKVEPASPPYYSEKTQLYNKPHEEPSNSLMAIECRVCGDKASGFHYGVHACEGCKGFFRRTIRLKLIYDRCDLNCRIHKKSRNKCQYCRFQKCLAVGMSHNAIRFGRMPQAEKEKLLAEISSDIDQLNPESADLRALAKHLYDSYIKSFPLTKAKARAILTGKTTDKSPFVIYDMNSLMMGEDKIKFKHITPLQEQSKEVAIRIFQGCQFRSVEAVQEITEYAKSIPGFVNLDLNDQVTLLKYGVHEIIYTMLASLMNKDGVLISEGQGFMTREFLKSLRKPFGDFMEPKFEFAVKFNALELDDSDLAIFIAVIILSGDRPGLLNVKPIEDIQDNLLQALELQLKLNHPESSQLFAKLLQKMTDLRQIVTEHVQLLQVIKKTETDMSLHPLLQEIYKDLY
Procedure, shortened: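 Compounds dissolved in DMSO were added to PPARg UAS-bla HEK293H cells for 17 h at 37C, and reporter expression was quantified by fluorescence intensity after 1 h with LiveBLAzer B/G FRET substrate.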

[5] = qHTS assay to identify small molecule antagonists of the peroxisome proliferator-activated receptor gamma (PPARg) signaling pathway - cell viability counter screen (AID 743194); settings: Potency: co-treated with 50 nM rosiglitazone; note: nearly all actives have a fitted effect of over 55% in size
Procedure, shortened: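 Cytotoxicity counter screen in PPARg-bla HEK293H cells, same wells as reporter assay. Compounds plus 50 nM rosiglitazone (final) for 17 h at 37 C, then viability read by CellTiter-Glo luminescence.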

[6] = qHTS assay for small molecule agonists of the antioxidant response element (ARE) signaling pathway - cell viability counter screen (AID 743203; calls by dose curve; note: nearly all actives have a fitted effect of over 55% in size)
Procedure, shortened: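 Following 16 hrs of compound treatment at 37C, HepG2 cells with an ARE-controlled beta-lactamase gene were lysed with CellTiter-Glo. Luminescence was read after 30 min at room temperature.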

[7] = qHTS assay for small molecule activators of the heat shock response signaling pathway - cell viability counter screen (AID 743209); note: nearly all actives have a fitted effect of over 50% in size
Procedure, shortened: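 Readout: CellTiter-Glo luminescence, 30 min at room temperature. System: HSE-bla HeLa cells, 1500/well, plated overnight. Treatment: compounds in DMSO, 5 h at 37 C.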

[8] = qHTS assay for small molecule activators of the heat shock response signaling pathway (AID 743210; active = well fitted activation curve with a large enough effect in the signal ratio in the repeat runs, with a control signal flat, not every such curve was filed as active; the % refers to the signal ratio;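 note: HeLa cells with beta-lactamase reporter driven by heat shock elements; series mostly up to about 63 µM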)
Procedure, shortened: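 Quantitative high-throughput format using an engineered HeLa line in which heat shock response elements drive beta-lactamase; after 5 h with compound, cells received a B/G FRET substrate and fluorescence was read.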

[9] = qHTS assay to identify small molecule agonists of the peroxisome proliferator-activated receptor delta (PPARd) signaling pathway - cell viability counter screen (AID 743211); note: nearly all actives have a fitted effect of over 55% in size
Procedure, shortened: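 Read-out: CellTiter-Glo luminescence, 30 min RT, measured in the same wells as the beta-lactamase reporter. Cells: GeneBLAzer PPAR delta UAS-bla HEK293H, 3000 cells/well, compound exposure 17 h at 37C.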

[10] = target: Peroxisome proliferator-activated receptor delta (Homo sapiens) (UniProt Q03181); assay: qHTS assay to identify small molecule agonists of the peroxisome proliferator-activated receptor delta (PPARd) signaling pathway (AID 743212; calls by dose curve)
Sequence of Peroxisome proliferator-activated receptor delta (Homo sapiens) (Q03181 whole entry, looked up): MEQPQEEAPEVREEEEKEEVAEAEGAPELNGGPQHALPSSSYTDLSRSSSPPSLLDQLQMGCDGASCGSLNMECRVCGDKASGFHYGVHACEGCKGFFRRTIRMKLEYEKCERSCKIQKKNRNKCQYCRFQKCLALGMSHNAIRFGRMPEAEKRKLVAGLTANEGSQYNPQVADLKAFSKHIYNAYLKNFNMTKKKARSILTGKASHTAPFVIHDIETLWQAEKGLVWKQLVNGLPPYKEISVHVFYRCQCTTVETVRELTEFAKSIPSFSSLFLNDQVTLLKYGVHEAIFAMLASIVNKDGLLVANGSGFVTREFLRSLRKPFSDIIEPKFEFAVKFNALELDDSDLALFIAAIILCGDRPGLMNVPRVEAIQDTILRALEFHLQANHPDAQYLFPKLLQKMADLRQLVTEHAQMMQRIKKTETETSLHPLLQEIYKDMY
Procedure, shortened: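 Quantitative high-throughput agonist screen in a HEK293H beta-lactamase reporter line under UAS control. Compounds in DMSO, at 37 C. Fluorescence read after 2 h with FRET substrate at room temperature.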

[11] = qHTS assay to identify small molecule antagonists of the peroxisome proliferator-activated receptor delta (PPARd) signaling pathway - cell viability counter screen (AID 743213); note: nearly all actives have a fitted effect of over 50% in size
Procedure, shortened: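 PPARd-bla HEK293H cells (3000/well) got compound plus 300 nM L165041 agonist for 17 h at 37 C. Viability in the same wells came from CellTiter-Glo luminescence after 30 min at room temperature.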

[12] = target: Peroxisome proliferator-activated receptor delta (Homo sapiens) (UniProt Q03181); assay: qHTS assay to identify small molecule antagonists of the peroxisome proliferator-activated receptor delta (PPARd) signaling pathway (AID 743215; active = well fitted inhibition curve with a large enough effect in the signal ratio in the repeat runs, not every such curve was filed as active; the % refers to the signal ratio;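 note: cells stimulated with agonist L165041 at 300 nM final during compound exposure; series mostly up to about 62 µM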)
Procedure, shortened: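 HEK293H UAS-bla, PPARd; agonist L165041 300 nM final with cpd in DMSO; 37 C 17 h; FRET substrate, RT 2 h; fluorescence intensity.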

[13] = target: Bile acid receptor (Homo sapiens) (UniProt Q96RI1); assay: qHTS assay to identify small molecule antagonists of the farnesoid-X-receptor (FXR) signaling pathway (AID 743217; active = well fitted inhibition curve with a large enough effect in the signal ratio in the repeat runs, not every such curve was filed as active; the % refers to the signal ratio)
Sequence of Bile acid receptor (Homo sapiens) (Q96RI1 whole entry, looked up): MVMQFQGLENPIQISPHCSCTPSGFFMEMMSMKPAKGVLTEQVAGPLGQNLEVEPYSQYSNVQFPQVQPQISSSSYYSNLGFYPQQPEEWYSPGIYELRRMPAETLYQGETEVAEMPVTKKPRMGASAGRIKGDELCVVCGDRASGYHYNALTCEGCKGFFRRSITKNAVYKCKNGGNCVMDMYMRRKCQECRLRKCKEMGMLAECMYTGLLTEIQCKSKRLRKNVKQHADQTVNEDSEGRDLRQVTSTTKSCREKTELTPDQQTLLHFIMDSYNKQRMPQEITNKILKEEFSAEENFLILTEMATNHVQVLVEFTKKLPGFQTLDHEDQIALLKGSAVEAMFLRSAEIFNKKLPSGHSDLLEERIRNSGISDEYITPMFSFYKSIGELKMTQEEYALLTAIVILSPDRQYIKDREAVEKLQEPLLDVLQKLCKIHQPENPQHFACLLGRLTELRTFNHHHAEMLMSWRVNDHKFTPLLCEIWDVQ
Procedure, shortened: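 GeneBLAzer FXR-UAS-bla HEK 293T, CDCA-stimulated (50 uM final). Compound treatment 16 h, 37 °C. Detection: beta-lactamase cleavage of B/G FRET substrate, fluorescence.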

[14] = qHTS assay to identify small molecule agonists of the farnesoid-X-receptor (FXR) signaling pathway - cell viability counter screen (AID 743218); note: nearly all actives have a fitted effect of over 45% in size
Procedure, shortened: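 Parallel cytotoxicity test: compound-treated (16 h, 37 C) HEK 293T FXR-bla reporter cells were lysed with CellTiter-Glo and luminescence recorded.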

[15] = target: Bile acid receptor (Homo sapiens) (UniProt Q96RI1); assay: qHTS assay to identify small molecule agonists of the farnesoid-X-receptor (FXR) signaling pathway (AID 743220; active = well fitted activation curve with a large enough effect in the signal ratio in the repeat runs, not every such curve was filed as active; the % refers to the signal ratio)
Procedure, shortened: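 Beta-lactamase reporter under UAS control in GeneBLAzer FXR HEK 293T cells (5000/well) measured with LiveBLAzer FRET substrate after 2 h at room temperature. Compound exposure lasted 16 h at 37C.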

[16] = qHTS assay to identify small molecule antagonists of the farnesoid-X-receptor (FXR) signaling pathway - cell viability counter screen (AID 743221; active = well fitted cell-killing curve with a large enough effect in the repeat runs, not every such curve was filed as active; note: nearly all actives have a fitted effect of over 50% in size)
Procedure, shortened: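 HEK 293T FXR-bla cells, 5 h pre-incubation; compound + CDCA 50 uM final, 16 h, 37 C; beta-lactamase FRET read first, then CellTiter-Glo luminescence, 30 min RT.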

[17] = target: Vitamin D3 receptor (Homo sapiens) (UniProt P11473); assay: qHTS assay to identify small molecule agonists of the vitamin D receptor (VDR) signaling pathway (AID 743222; calls by dose curve)
Sequence of Vitamin D3 receptor (Homo sapiens) (P11473 whole entry, looked up): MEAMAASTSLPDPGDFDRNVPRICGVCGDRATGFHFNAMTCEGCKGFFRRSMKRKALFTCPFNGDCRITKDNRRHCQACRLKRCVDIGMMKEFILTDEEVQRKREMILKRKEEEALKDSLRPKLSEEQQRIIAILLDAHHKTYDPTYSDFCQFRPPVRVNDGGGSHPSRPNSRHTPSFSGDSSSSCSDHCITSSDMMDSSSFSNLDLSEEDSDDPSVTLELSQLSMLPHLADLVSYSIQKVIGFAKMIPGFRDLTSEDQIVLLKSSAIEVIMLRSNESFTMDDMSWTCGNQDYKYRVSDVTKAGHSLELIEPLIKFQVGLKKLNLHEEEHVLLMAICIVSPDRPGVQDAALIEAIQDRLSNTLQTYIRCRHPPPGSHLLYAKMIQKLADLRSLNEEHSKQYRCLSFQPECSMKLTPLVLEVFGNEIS
Procedure, shortened: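 In VDR-bla cells, compound-induced beta-lactamase expression is quantified by FRET substrate fluorescence. Treatment lasts 16 h at 37C; substrate develops 2 h at room temperature.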

[18] = target: Vitamin D3 receptor (Homo sapiens) (UniProt P11473); assay: qHTS assay to identify small molecule antagonists of the vitamin D receptor (VDR) signaling pathway (AID 743223; active = well fitted inhibition curve with a large enough effect in the signal ratio in the repeat runs, not every such curve was filed as active; the % refers to the signal ratio)
Procedure, shortened: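 Beta-lactamase reporter read-out: FRET substrate fluorescence after 2 h at room temperature, following 16 h exposure of VDR-bla cells to test compound plus 3 nM (final) 1alpha,25-dihydroxyvitamin D3 agonist at 37C.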

[19] = target: Peroxisome proliferator-activated receptor gamma (Homo sapiens) (UniProt P37231); assay: qHTS assay to identify small molecule antagonists of the peroxisome proliferator-activated receptor gamma (PPARg) signaling pathway (AID 743191; calls by dose curve; note: series mostly up to about 63 µM; nearly all actives have a fitted effect of over 30% in size)
Procedure, shortened: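 GeneBLAzer PPARg UAS-bla HEK293H cells, 5 h post-plating, exposed to compounds 17 h at 37C. LiveBLAzer B/G FRET substrate added for 1 h at room temperature; beta-lactamase reporter read by fluorescence intensity.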

[20] = qHTS assay for small molecule agonists of the antioxidant response element (ARE) signaling pathway (AID 743202; active = well fitted activation curve with a large enough effect in the signal ratio in the repeat runs, not every such curve was filed as active; the % refers to the signal ratio)
Procedure, shortened: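 Agonist mode reporter screen: HepG2 cells with ARE-controlled beta-lactamase are incubated with test compounds for 16 h at 37 C, and beta-lactamase activity is measured as fluorescence of cleaved B/G FRET substrate.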

Measured: Potency

CCCCOC(=O)c1ccccc1N
not listed: [19] | [20]
inactive: all other assays above

CN(N=O)C(N)=O
not listed: [8] | [10] | [12] | [20]
inactive: all other assays above

O=[N+]([O-])c1ccc(CBr)cc1
inactive: [1] | [2] | [3] | [4] | [5] | [6] | [7] | [8] | [9] | [14] | [16]

ClCCOCOCCCl
not listed: [10] | [12] | [19] | [20]
inactive: all other assays above

CC(=O)C(Cl)Cl
not listed: [5] | [12] | [17] | [18]
inactive: all other assays above

CNNC
not listed: [10] | [12] | [18] | [19] | [20]
inactive: all other assays above

CCc1cc2c(s1)-n1c(C)nnc1CN=C2c1ccccc1Cl
not listed: [12] | [15] | [19] | [20]
inactive: all other assays above

Cc1cccc(C#N)c1
not listed: [10] | [18] | [19] | [20]
inactive: all other assays above

C=C(C)CN(CC)c1c([N+](=O)[O-])cc(C(F)(F)F)cc1[N+](=O)[O-]
not listed: [5] | [12] | [13] | [15] | [18] | [20]
inactive: all other assays above

Cc1nnc2n1-c1sc(CCC(=O)N3CCOCC3)cc1C(c1ccccc1Cl)=NC2
not listed: [12] | [15] | [17] | [18] | [19]
inactive: all other assays above

Source: PubChem BioAssay (Tox21)
